Compound activity deposited in PubChem BioAssay by The Scripps Research Institute Molecular Screening Center.
FBW7 act: FBW7 E3 ligase activators, primary screen, biochemical, AlphaScreen, human. F-box/WD repeat-containing protein 7 (Homo sapiens), Q969H0. AlphaScreen FBW7–phospho-cyclin E peptide binding, activator screen. normalized activity (activation), % at 26.1 µM. hit rate 0.13% among 650,000; in the data active = normalized activity above about 1.9%;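 note: purified mutant Fbw7 with reduced substrate affinity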
GPR151 activ: activators of human GPR151, primary screen, cell-based, PathHunter beta-arrestin, luminescence | hit rate 1% among 650,000 | activation, % at 11.2 µM | AID 1508602, 2020 | PathHunter beta-arrestin GPR151 cells | G-protein coupled receptor 151 (Homo sapiens), Q8TDV0; in the data active = activation above about 4.9%;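 note: 0% = median of compound wells and 100% = cells with positive control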
Target sequence (Q8TDV0 whole entry, looked up): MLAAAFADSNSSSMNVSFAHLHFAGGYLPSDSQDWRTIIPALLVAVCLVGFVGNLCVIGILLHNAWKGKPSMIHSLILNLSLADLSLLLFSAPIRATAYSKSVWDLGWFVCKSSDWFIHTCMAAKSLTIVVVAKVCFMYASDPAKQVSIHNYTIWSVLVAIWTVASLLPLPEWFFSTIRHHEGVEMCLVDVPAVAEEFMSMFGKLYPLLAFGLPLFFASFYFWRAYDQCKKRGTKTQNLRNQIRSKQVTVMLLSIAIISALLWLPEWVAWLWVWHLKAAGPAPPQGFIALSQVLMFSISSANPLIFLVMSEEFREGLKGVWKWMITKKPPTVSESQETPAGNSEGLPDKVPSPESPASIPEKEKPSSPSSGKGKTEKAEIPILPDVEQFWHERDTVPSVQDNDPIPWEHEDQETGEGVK
TEAD-YAP block: TEAD-YAP interaction inhibition, primary screen, TEAD-YAP interaction inhibitor project, luminescence, HEK-TIYL cells. TEAD-Gal4/YAP UAS-luciferase luminescence. hit rate 1.4% among 640,000. inhibition, % at 9.12 µM; in the data active = inhibition above about 32%;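 note: 0% = median of test compound wells and 100% = reference inhibitor wells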
MITF inh: MITF inhibitors, primary screen, biochemical, AlphaScreen, human. AlphaScreen MITF homodimerization, bead proximity signal. hit rate 0.91% among 650,000. AID 1259374, 2018. Microphthalmia-associated transcription factor (Homo sapiens), O75030. inhibition, % at 2.6 µM; in the data active = inhibition above about 50%;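 note: 0% = vehicle wells with protein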
GPR151 confirm: GPR151 activators, triplicate retest, confirmation, cell-based, PathHunter beta-arrestin, luminescence; shares compounds with GPR151 activ; AID 1508609, 2020; activation, % at 11.2 µM; 6,700 tested, under 10 active; GPR151 PathHunter beta-arrestin cells, 90 min; % of EA-reagent control over plate median;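 active = mean percent activation across replicates above the confirmation screen cutoff of 4.91%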
GPR119 ag: GPR119 activators in beta-arrestin cells, counter-screen for GPR151 activator project, cell-based, PathHunter beta-arrestin, luminescence, triplicate; hit rate 0.3% among 6,700; shares compounds with GPR151 activ; 90 min; 0 = compound-well median, 100 = enzyme-acceptor control; AID 1508611, 2020; activation, % at 11.2 µM;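 active = mean percent activation in the counterscreen above 29.09%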;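 note: counterscreen on off-target GPR119 to flag nonselective hits from the GPR151 activator screen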
* hit, by the source's call; x = not tested or not shown. Only some compounds are listed: those with a hit (about 3.5% of all), similar ones and a draw of the others.

SMILES	FBW7 act	GPR151 activ	TEAD-YAP block	MITF inh	GPR151 confirm	GPR119 ag
CCOC(=O)c1cccc(C(=O)Nc2cc(OC)c(OC)cc2C(=O)O)n1	0	4	-7	6	x	x
COc1ccc(CCNC(=O)CN2N=C(c3ccc(C)cc3)CCC2=O)cc1OC	0	6.7*	-7	-6	1	-2
O=C(CS(=O)CC(=O)Nc1ccc2c(c1)OCCO2)Nc1ccc(Cl)cc1 (stereo not given)	0	6.7*	-45	16	1	6
Cn1nccc1Nc1nccc(Nc2ccccc2)n1	0	7.5*	-5	-5	1	5
CCn1c2ccccc2c2cc(/C=N/n3cn[nH]c3=S)ccc21	0	5.0*	22	8	-1	-8
O=C(Nc1ccc(Cl)cc1)c1cc2c(=O)n3ccccc3nc2s1	0	0	0	9	x	x
COc1ccc(OC)c(C2=C/C(=C/c3cccc(OC)c3OC)C(=O)O2)c1	0	5.1*	-6	-5	0	4
CCCCCSc1nnc2c(n1)OC(c1ccco1)N(C(C)=O)c1ccccc1-2 (stereo not given)	0	2	13	-6	x	x
COc1ccccc1C1CC(=O)C2=C(C1)NC(C)=C(C(=O)OC(C)C)C2c1ccc(OC(C)=O)cc1 (stereo not given)	0	-1	10	6	x	x
COC(=O)c1cc(-c2ccccc2)n(CC(=O)O)c1C	0	5.5*	-26	-7	-1	-9
CCN1C(=O)/C(=C\c2cccc(OCC(=O)O)c2)SC1=S	0	-2	5	1	x	x
COC(=O)CSc1nc2ccccc2n1CC(=O)NC1CCCC1	0	-1	0	13	x	x
CCCC(=O)Nc1nn2c(-c3cccc(OC)c3)nnc2s1	0	5.2*	-4	0	0	-5
Cc1ccc(N(C(C)C(=O)NCc2ccccn2)S(C)(=O)=O)cc1C (stereo not given)	0	5.4*	-3	7	1	11
OC1CCC(Nc2ccc3ncc(-c4ccc5ccccc5c4)n3n2)CC1 (stereo not given)	0	1	0	-15	x	x
O=C1CCCN1CCCNc1nc2ccccc2c2nc(-c3cccnc3)nn12	0	6.3*	20	10	1	15
O=c1oc2c3c(ccc2c2c1CCC2)OCN(c1ccc(F)cc1)C3	0	5.1*	3	6	0	-12
Fc1ccc(-c2[nH]ncc2CCN2CCOCC2)cc1	0	9.9*	10	0	1	6
C=CCNC1CC(=O)N(c2ccc(OCCC)cc2)C1=O (stereo not given)	0	2	1	1	x	x
O=C(Nc1ccc(Cl)c(-c2nc3ccccc3o2)c1)c1ccccc1Br	0	5.9*	-7	-7	0	10
c1nc2nc3c(c(N4CCN(Cc5ccc6c(c5)OCO6)CC4)n2n1)CCC3	0	-1	-15	-16	x	x
Cc1ccc(/C=C2\N=C(c3cccc(Br)c3)OC2=O)cc1	0	-2	-1	-10	x	x
CCCCOC(=O)c1cccc(NC(=S)NC(=O)c2cc(OC)c(OC)c(OC)c2)c1	0	5.1*	-8	6	0	0
CS(=O)(=O)N1CCC(Oc2ccc(-c3ccc(C#N)cc3)cc2)CC1	0	12*	7	-6	-1	-6
Cc1ccc(-n2nc3c(c2NC(=O)c2ccc(C)c([N+](=O)[O-])c2)CS(=O)(=O)C3)cc1	0	3	12	-2	x	x
SMILES	FBW7 act	GPR151 activ	TEAD-YAP block	MITF inh	GPR151 confirm	GPR119 ag
O=C(C1=C(O)C(=O)N(Cc2cccnc2)C1c1ccc(F)cc1)c1ccco1 (stereo not given)	0	0	9	14	x	x
COc1c(Cl)cc(Cl)cc1C(=O)Nc1ccc(-c2nn3c(C)nnc3s2)cc1	1	5.0*	2	2	0	4
COc1ccc2c(c1)CCC1C2=NN(C(C)=O)C1c1cccc(F)c1 (stereo not given)	0	0	-1	-17	x	x
Cc1nc2cc(-c3cccc(F)c3)nn2c(NCCN)c1C	0	5.2*	-62	-2	0	-5
COc1ccc(CN2CCN(C3CCCC3)C(CCO)C2)cc1OC (stereo not given)	0	-1	4	14	x	x
CN(Cc1cscn1)Cc1ccc(C(=O)NCc2cccs2)c(=O)[nH]1	-1	-1	9	10	x	x
O=C1NC(c2ccc(Cl)cc2Cl)Oc2ccccc21 (stereo not given)	0	8.9*	3	12	2	-1
CCN1CCN(C(=O)CS(=O)Cc2nc(-c3cccc(C)c3)oc2C)CC1 (stereo not given)	0	0	12	14	x	x
COc1ccc(NC(=O)c2cc(-c3ccccc3O)no2)cc1OC	0	5.5*	-8	-11	0	-13
O=C(/C=C/c1cccs1)NC(=S)Nc1cc([N+](=O)[O-])ccc1O	0	5.4*	-12	34	0	-7
CCOc1ccc(CN2CCC(C(=O)NCC3CCCO3)CC2)cc1 (stereo not given)	0	0	-3	36	x	x
CCOc1ccc(/C=C2\SC(=S)N(CC(=O)Nc3ccc(O)cc3)C2=O)cc1	0	5.7*	0	2	2	6
CCOc1ccc(NC(=O)CN2C(=O)C(CC)SC(CC)C2=O)cc1 (stereo not given)	0	5.1*	14	7	1	8
COc1cc(N2CCOCC2)ccc1Nc1cc(Nc2ccccc2C(=O)N(C)C)c(C(F)(F)F)cn1	0	0	-1	27	x	x
O=C(O)c1nn2c(c1Br)NC(c1ccccc1)CC2C(F)(F)F (stereo not given)	0	7.2*	-4	0	0	11
COCCN1C=C(C(=O)OC)C(c2cccc(OC)c2OC(C)C)C(C(=O)OC)=C1	0	11*	-3	12	1	0
Cc1ccc([N+](=O)[O-])cc1NC(=O)CSc1nnc(CC(=O)Nc2ccccc2)n1C	0	0	11	13	x	x
CC(C)c1ccc(NC(=O)C(c2ccc3c(c2)OCO3)N(Cc2ccccc2)c2ccccc2)cc1 (stereo not given)	0	5.7*	3	3	0	9
COc1ccc(COC(=O)C2=C(C)NC3=C(C(=O)CC(C)(C)C3)C2c2ccc(-c3ccccc3)cc2)cc1 (stereo not given)	0	-1	15	5	x	x
